Screening results from PubChem BioAssay.
Abeta rescue = A-beta toxicity reversal in yeast; yeast expressing A-beta42, growth rescue, OD600, 48 h; response scale: 0% DMSO, 100% iron-clioquinol control; Potency, µM (top dose mostly 46.1 µM), usual class: activators; hit rate 0.063% among 410,000; AID 1347071; further: nearly all actives have a fitted effect of over 55% in size
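Yeast growth medium received pinned compounds, then yeast cells expressing toxic A-beta were added; plates incubated at 30 C for 48 hr. Growth read as absorbance at 600 nm, normalized to DMSO and equimolar FeCl3 plus clioquinol controls.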
TDP43 rescue = rescues yeast growth from TDP-43 toxicity. TDP-43 expressing yeast growth rescue, BacTiter-Glo, 24 h. Potency, µM (doses to about 46.1 µM), hits mostly activators. hit rate 1.8% among 410,000; further: nearly all actives have a fitted effect of over 50% in size
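Cell-based yeast growth screen: TDP-43 expression induced in galactose, inoculum OD600=0.02 after raffinose pregrowth to mid-log. Read-out BacTiter-Glo luminescence at 24 hr, 30 deg C; inhibition of toxicity seen as signal increase.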
FUS yeast rescue = rescues growth of FUS-expressing yeast; S. cerevisiae FUS-expressing, growth rescue, OD600, 24 h; Potency, µM (doses to about 76.6 µM), hits mostly activators; hit rate 0.24% among 390,000; AID 1347120; further: nearly all actives have a fitted effect of over 55% in size
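Galactose (2%) drives FUS expression in yeast precultured in raffinose; seeding density OD 0.005. Test compounds incubated 24hr at 30C and 99% humidity before absorbance at 600 nm was measured.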
aSyn yeast inh = inhibitors of alpha-synuclein toxicity in yeast; AID 652106; Yeast expressing alpha-synuclein, growth rescue, BacTiter-Glo, 24 h; Potency, µM (doses to about 46.1 µM), actives largely listed as activators; hit rate 0.14% among 370,000; further: nearly all actives have a fitted effect of over 65% in size
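Galactose-induced alpha-syn yeast (OD600=0.02, raffinose-pregrown) + pinned cpd, 24 hr, 30 deg C; growth by BacTiter-Glo luminescence. Growth restoration scores as activation.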
A number is an active result; 0 = inactive; ? = inconclusive; - = no result given. A selection: hits, their analogues and other compounds. The true share with any hit is near 2.1%. The call rests on the fitted dose curve; in most records, active means well fitted curve in the direction sought with a large enough effect; inconclusive means small, poorly fitted or top-dose-only effect, or another doubt; inactive means no such curve, though single readings can be large; an effect the other way counts as inactive or inconclusive.

SMILES	Abeta rescue	TDP43 rescue	FUS yeast rescue	aSyn yeast inh
CN(C)c1ccc(/C=C/c2ccnc3c([N+](=O)[O-])cccc23)cc1	-	-	-	0
CCOC(=O)C1=C(C)N=c2s/c(=C\c3ccc(OCC(=O)O)c(OC)c3)c(=O)n2C1c1ccc(OC)cc1 (stereo not drawn)	0	0	35.5µM	0
Cc1ccc(NC(=O)C2(NC(=O)c3cccc(N4C(=O)CSC4c4ccccc4)c3)CCCCC2)cc1 (stereo not drawn)	0	0	28.2µM	0
COc1ccc(S(=O)(=O)Nc2cccc3c2O[C@H](CN(C)S(=O)(=O)c2ccc(Cl)cc2)[C@H](C)CN([C@H](C)CO)C3=O)cc1	0	0	10µM	0
COc1cccc2c1cc1c(=O)n(CC(=O)N3CCN(c4ccccc4F)CC3)nc(C)n12	0	0	0	-
CCOC(=O)[C@H]1[C@H]2COc3ccc(Cl)cc3[C@@H]2N2C(=O)c3cc(Cl)ccc3NC(=O)[C@@]12C	3.55µM	0	0	0
CC(c1ccccc1)N1C(=O)c2cccnc2C1=O (stereo not drawn)	0	2µM	0	0
O=C(COC(=O)c1ccc([N+](=O)[O-])o1)Nc1ccc(N2CCOCC2)cc1	0	?	0	0
Cc1cc(-c2n[nH]c(=S)n2N=Cc2cccc(OCc3ccccc3)c2)n[nH]1	-	-	0	-
Cn1nc(C(C)(C)C)cc1NC(=O)C1(C)CCN1C(=O)C1(c2ccccc2)CC1 (stereo not drawn)	0	?	0	0
Cc1ccc(NC(=O)COC(=O)c2cc(Cl)ccc2[N+](=O)[O-])c(C)c1	0	0	-	0
Cc1ccc(F)cc1C(=O)N1CCCC(c2cc(C(=O)Nc3ccccc3Cl)no2)C1 (stereo not drawn)	0	35.5µM	?	0
COc1ccc(CC(=O)Nc2ccc(F)c(S(=O)(=O)N3CCOCC3)c2)cc1	0	0	0	0
CC1CC(C)CN(C(=O)C(NS(=O)(=O)c2ccc(Br)s2)c2ccccc2)C1 (stereo not drawn)	0	14.1µM	0	0
Cc1ccc(NC(=O)N2CCCC(c3ccccc3)C2)cc1 (stereo not drawn)	0	18µM	0	0
CC1(C(=O)NCc2ccc3c(c2)OCO3)CCN1C(=O)C1(c2ccc(Cl)cc2)CC1 (stereo not drawn)	0	25.1µM	0	0
Cc1cccc(SCC(=O)Nc2ccc3c(c2)OCCO3)c1	0	11.2µM	0	0
CC1(C)N=C(SCc2ccc(F)cc2)c2ccccc2N1	0	11µM	0	-
COc1ccc(N2CCN(c3cnc4ccccc4n3)CC2)cc1	0	0	0	0
Cn1c(NCC(O)c2ccccc2)nc2c1c(=O)n(Cc1ccc(Cl)cc1)c(=O)n2C (stereo not drawn)	0	0	0	0
O=C(Nc1cccc(C(F)(F)F)c1)C1CCN(S(=O)(=O)c2cccc3nsnc23)CC1	0	0	0	-
O=C(Oc1ccc2ccc(O)cc2c1)c1ccccc1Cl	0	14µM	0	0
COC(=O)C1CCCN(C(=O)C2CCN(S(=O)(=O)c3cccc4cccnc34)CC2)C1 (stereo not drawn)	-	-	0	-
Cc1cccc(-c2noc(CCCC(=O)Nc3cccnc3)n2)c1	0	0	-	0
CCn1c(SCc2ccc(F)cc2)nc2c(c1=O)SCC2	0	18µM	0	0
SMILES	Abeta rescue	TDP43 rescue	FUS yeast rescue	aSyn yeast inh
Cn1c(=O)c2cc(S(=O)(=O)NC(Cc3ccccc3)C(=O)Nc3ccc(F)cc3)ccc2n(C)c1=O (stereo not drawn)	0	0	0	-
C=C1C2(C(=O)Nc3nccs3)CCC(C2)C1(C)C (stereo not drawn)	?	13µM	0	0
Cc1cccc(N2CCN(C(=O)Cn3cnc4sc(C)c(S(=O)(=O)N5CCN(c6ncccn6)CC5)c4c3=O)CC2C)c1 (stereo not drawn)	0	0	0	-
O=C(Nc1ccccc1Cl)c1cc(C2CCCN(C(=O)C3CCCCC3)C2)on1 (stereo not drawn)	0	15.8µM	0	0
C(=N\Nc1nncc2ccccc12)/c1ccccc1	0	22.4µM	0	0
CC(C)(C)n1nc(-c2ccc(Cl)cc2)c2c(N)ncnc21	0	0	0	2.5µM
CCOc1ccc2nc(N3C(=O)C(O)=C(C(=O)c4ccco4)C3c3ccco3)sc2c1 (stereo not drawn)	0	0	0	0
Cc1ccccc1NC(=O)c1ccc(F)c(S(=O)(=O)N2CCN(c3ccccn3)CC2)c1	0	0	0	0
c1coc(-c2cc3nc(NCc4ccc5c(c4)OCO5)ccn3n2)c1	0	17.8µM	0	0
O=C(Nc1ccc(C(F)(F)F)cc1)OC1CCC12CCCCC2 (stereo not drawn)	-	-	0	-
Cc1csc2nc(-c3cccc(NC(=O)c4c(F)cccc4F)c3)cn12	0	0	?	0
CCOC(=O)c1c(S(=O)(=O)N2CCCC(C(=O)N3CCN(c4ccc(F)cc4)CC3)C2)c(C)n(C)c1C (stereo not drawn)	0	0	0	-
